Measured values: PubChem BioAssay (NCI)
This is part of a sample that, as a whole, favours compounds with a hit. Of some 83,000 tested, about 20% had one in any assay.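 96-well plates, one dose, 48 hours. Percent growth reported; active if below 10.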 Activity calls are given as the source filed them.

Key:
Experiment in all cases: NCI-60 one-dose screen, 48 h (100 = growth as untreated, 0 = no growth, -100 = all killed)
Conditions in all cases: 10 µM unless noted
HCT-15 colon = tested on: HCT-15 colon
HT29 colon = tested on: HT29 colon
SNB-75 CNS = tested on: SNB-75 CNS
SNB-19 CNS = tested on: SNB-19 CNS
U251 CNS = tested on: U251 CNS
PC-3 prostate = tested on: PC-3 prostate
SK-MEL-5 melanoma = tested on: SK-MEL-5 melanoma
UACC-62 melanoma = tested on: UACC-62 melanoma
LOX IMVI melanoma = tested on: LOX IMVI melanoma
SK-MEL-28 melanoma = tested on: SK-MEL-28 melanoma
SK-MEL-2 melanoma = tested on: SK-MEL-2 melanoma
EKVX NSCLC = tested on: EKVX NSCLC
SN12C renal = tested on: SN12C renal
UO-31 renal = tested on: UO-31 renal
TK-10 renal = tested on: TK-10 renal
ACHN renal = tested on: ACHN renal
CAKI-1 renal = tested on: CAKI-1 renal
A498 renal = tested on: A498 renal
MOLT-4 leukemia = tested on: MOLT-4 leukemia
CCRF-CEM leukemia = tested on: CCRF-CEM leukemia

Measured: growth

Cc1c(C(=O)C(SC(=S)N2CCOCC2)SC(=S)N2CCOCC2)nnn1-c1ccc([N+](=O)[O-])cc1
inactive: HCT-15 colon 89.3% | HT29 colon 92.3% | SNB-75 CNS 94.2% | SNB-19 CNS 96.3% | U251 CNS 95.3% | PC-3 prostate 96.1% | SK-MEL-5 melanoma 107% | UACC-62 melanoma 88% | LOX IMVI melanoma 108% | SK-MEL-28 melanoma 103% | SK-MEL-2 melanoma 106% | EKVX NSCLC 113% | SN12C renal 96.4% | UO-31 renal 74.7% | TK-10 renal 100% | ACHN renal 98% | CAKI-1 renal 94.9% | A498 renal 128% | MOLT-4 leukemia 91.1%

COc1ccc(C(=O)/C=C/c2ccc(C)cc2)cc1S(N)(=O)=O
inactive: HCT-15 colon 22.8% | HT29 colon 45.7% | SNB-75 CNS 82.7% | SNB-19 CNS 14.5% | U251 CNS 17.1% | PC-3 prostate 50.4% | SK-MEL-5 melanoma 82.2% | UACC-62 melanoma 61.2% | LOX IMVI melanoma 28.8% | SK-MEL-28 melanoma 98.1% | SK-MEL-2 melanoma 87.1% | EKVX NSCLC 81% | UO-31 renal 37.4% | TK-10 renal 73.1% | ACHN renal 55.8% | CAKI-1 renal 73.6% | A498 renal 82.7% | CCRF-CEM leukemia 23.7% | MOLT-4 leukemia 15.9%
active: SN12C renal 6.38%

CC1(C)CCC[C@]23C(=O)O[C@](O)(C(=O)C4=C[C@@](C)(/C=C/CCCc5ccc6ccc7cccc8ccc5c6c78)CC[C@@]42O)[C@@H]13
active: HCT-15 colon -69.3% | HT29 colon -69.5% | SNB-75 CNS -78.8% | SNB-19 CNS -95.5% | U251 CNS -85.5% | PC-3 prostate -48.8% | SK-MEL-5 melanoma -96.3% | UACC-62 melanoma -75.5% | LOX IMVI melanoma -85.5% | SK-MEL-28 melanoma -86.6% | SK-MEL-2 melanoma -61.8% | EKVX NSCLC -84.9% | SN12C renal -94.4% | UO-31 renal -97.1% | TK-10 renal -88.7% | ACHN renal -100% | CAKI-1 renal -98.5% | A498 renal -87.9% | CCRF-CEM leukemia 0.0961% | MOLT-4 leukemia 9.46%

CC/C(=C(/c1ccc(Cl)cc1)c1ccc(OCCN(CC)CC)cc1)c1ccc(OC)cc1
active: HT29 colon -3.6%
inactive: HCT-15 colon 16.7% | SNB-75 CNS 97.2% | SNB-19 CNS 69.5% | U251 CNS 33.5% | PC-3 prostate 33.9% | SK-MEL-5 melanoma 46.1% | UACC-62 melanoma 72.8% | LOX IMVI melanoma 42.3% | SK-MEL-28 melanoma 56% | SK-MEL-2 melanoma 89.5% | EKVX NSCLC 62.2% | SN12C renal 67.5% | UO-31 renal 67.5% | TK-10 renal 64.9% | ACHN renal 79.4% | CAKI-1 renal 77% | A498 renal 104% | MOLT-4 leukemia 19.7%

Cn1nc(-c2ccc(Cl)cc2)nc2c(=O)n(C)c(=O)nc1-2
active: HCT-15 colon -67.5% | HT29 colon -77.3% | SNB-75 CNS -100% | SNB-19 CNS -84.5% | U251 CNS -82.6% | SK-MEL-5 melanoma -98.5% | UACC-62 melanoma -55.2% | LOX IMVI melanoma -58.6% | SK-MEL-28 melanoma -64.4% | SK-MEL-2 melanoma -44.6% | EKVX NSCLC -31.2% | SN12C renal -72.5% | ACHN renal -88.7% | CAKI-1 renal 6.17% | A498 renal -94.8% | CCRF-CEM leukemia -27.6% | MOLT-4 leukemia -47.3%
inactive: PC-3 prostate 16.6% | UO-31 renal 12.3% | TK-10 renal 70.3%

Cn1ccnc1C(=O)/C=C/c1ccc(C(=O)Nc2ccccc2F)cc1
inactive: HCT-15 colon 14.2% | HT29 colon 10.9% | SNB-75 CNS 56.2% | SNB-19 CNS 21.1% | U251 CNS 10.5% | PC-3 prostate 25.1% | SK-MEL-5 melanoma 83.7% | UACC-62 melanoma 37.3% | SK-MEL-28 melanoma 59.2% | SK-MEL-2 melanoma 76.2% | EKVX NSCLC 32.4% | UO-31 renal 34.9% | TK-10 renal 44.7% | ACHN renal 21.1% | CAKI-1 renal 25.8% | A498 renal 17.9% | MOLT-4 leukemia 12.1%
active: LOX IMVI melanoma -41.1% | SN12C renal 8.08% | CCRF-CEM leukemia 3.74%

Cc1ccc2c(n1)C[C@H](C(C)(C)O)CC[C@H]2C
inactive: HCT-15 colon 99.4% | HT29 colon 107% | SNB-75 CNS 91.8% | SNB-19 CNS 91.8% | U251 CNS 94.4% | PC-3 prostate 104% | SK-MEL-5 melanoma 98.9% | UACC-62 melanoma 94.4% | LOX IMVI melanoma 101% | SK-MEL-28 melanoma 106% | SK-MEL-2 melanoma 99.9% | EKVX NSCLC 92.4% | SN12C renal 98.4% | UO-31 renal 90.6% | TK-10 renal 97.5% | ACHN renal 102% | CAKI-1 renal 92.8% | A498 renal 98.1% | MOLT-4 leukemia 103%

COCCn1cc(-c2nc(-c3cc4cccnc4n3C)cs2)c2cc(OC)ccc21
inactive: HCT-15 colon 32.1% | HT29 colon 48.2% | SNB-75 CNS 47.7% | SNB-19 CNS 87.4% | U251 CNS 59% | PC-3 prostate 16.1% | SK-MEL-5 melanoma 26.7% | UACC-62 melanoma 61.7% | LOX IMVI melanoma 38.2% | SK-MEL-28 melanoma 88.3% | SK-MEL-2 melanoma 56.3% | EKVX NSCLC 24.8% | SN12C renal 73% | UO-31 renal 51% | TK-10 renal 19.5% | ACHN renal 64.2% | CAKI-1 renal 74.5% | A498 renal 46.6% | MOLT-4 leukemia 48.5%

CS(=O)(=O)c1cccc(Nc2ncc3cc(-c4ccccc4Cl)ccc3n2)c1
inactive: HCT-15 colon 12.1% | SNB-19 CNS 36.2% | U251 CNS 16.6% | PC-3 prostate 12.3% | SK-MEL-28 melanoma 19.7% | EKVX NSCLC 23.9% | SN12C renal 11% | TK-10 renal 19.5%
active: HT29 colon 1.92% | SNB-75 CNS -11.4% | SK-MEL-5 melanoma -49.1% | UACC-62 melanoma 4.77% | LOX IMVI melanoma -6.95% | SK-MEL-2 melanoma -25.6% | UO-31 renal -3.98% | ACHN renal 2.93% | CAKI-1 renal 9.3% | A498 renal 5.57% | CCRF-CEM leukemia 9.21% | MOLT-4 leukemia 5.83%

CC/C(=C(/c1ccc(Cl)cc1)c1ccc(OCCN2CCCC2)cc1)c1ccccc1
inactive: SNB-75 CNS 96.3% | SNB-19 CNS 60.6% | U251 CNS 32.1% | PC-3 prostate 40.4% | SK-MEL-5 melanoma 22.4% | UACC-62 melanoma 79.2% | LOX IMVI melanoma 32.4% | SK-MEL-28 melanoma 76.9% | SK-MEL-2 melanoma 88% | EKVX NSCLC 59.3% | SN12C renal 69.3% | UO-31 renal 66.2% | TK-10 renal 93.5% | ACHN renal 87.9% | CAKI-1 renal 61.6% | A498 renal 79.7% | CCRF-CEM leukemia 36.9% | MOLT-4 leukemia 42.8%
active: HCT-15 colon 6.41% | HT29 colon -25.4%

Cc1ccc2nc(/C=C/c3ccc(N(C)C)cc3)cc(C)c2c1
inactive: HCT-15 colon 18% | SNB-75 CNS 14.5% | SNB-19 CNS 26.2% | U251 CNS 26.2% | PC-3 prostate 38.9% | SK-MEL-5 melanoma 33.3% | UACC-62 melanoma 23.2% | LOX IMVI melanoma 34.1% | SK-MEL-28 melanoma 48.1% | SK-MEL-2 melanoma 34.8% | EKVX NSCLC 52.4% | SN12C renal 35.6% | UO-31 renal 33.5% | TK-10 renal 43.8% | ACHN renal 32.9% | CAKI-1 renal 18.2% | A498 renal 27.2% | MOLT-4 leukemia 40%
active: HT29 colon 2.01%

COc1cc(C(=O)n2nc(NCCCc3ccccc3)c3cc(N)ccc32)cc(OC)c1OC
inactive: HCT-15 colon 90.8% | HT29 colon 91.8% | SNB-75 CNS 85.2% | SNB-19 CNS 101% | U251 CNS 100% | PC-3 prostate 79% | SK-MEL-5 melanoma 89.4% | UACC-62 melanoma 92.2% | LOX IMVI melanoma 79.9% | SK-MEL-28 melanoma 96.4% | SK-MEL-2 melanoma 87.6% | EKVX NSCLC 87.3% | SN12C renal 99.3% | UO-31 renal 68.6% | TK-10 renal 97.7% | ACHN renal 91.3% | CAKI-1 renal 92.6% | A498 renal 88.7% | CCRF-CEM leukemia 69.4% | MOLT-4 leukemia 78.6%

C=C(C)[C@@H]1CC[C@]2(COC(=O)c3cccnc3)CC[C@]3(C)[C@H](CC[C@@H]4[C@@]5(C)CCCN(C(=O)c6cccnc6)C(C)(C)[C@@H]5CC[C@]43C)[C@@H]12
active: SK-MEL-5 melanoma 2.5%
inactive: HCT-15 colon 24.9% | HT29 colon 32.3% | SNB-75 CNS 53.3% | SNB-19 CNS 47.1% | U251 CNS 25.6% | PC-3 prostate 14.6% | UACC-62 melanoma 28.4% | LOX IMVI melanoma 21.3% | SK-MEL-28 melanoma 51.3% | SK-MEL-2 melanoma 65.3% | EKVX NSCLC 49.6% | SN12C renal 38.1% | UO-31 renal 35.9% | TK-10 renal 51.8% | ACHN renal 29.5% | CAKI-1 renal 32.6% | CCRF-CEM leukemia 24.9% | MOLT-4 leukemia 23.6%

COc1ccc(-c2ccc(-c3ccc(C(=N)N)nc3)s2)cc1
inactive: SNB-75 CNS 116% | SK-MEL-5 melanoma 70.8% | SK-MEL-28 melanoma 93.8% | SK-MEL-2 melanoma 88.3% | EKVX NSCLC 38.8%
active: HCT-15 colon -77% | HT29 colon -43.1% | SNB-19 CNS 4.32% | U251 CNS -51.9% | PC-3 prostate -37.4% | UACC-62 melanoma -94.2% | LOX IMVI melanoma -89% | SN12C renal -78.9% | UO-31 renal -96.8% | TK-10 renal -65.8% | ACHN renal -100% | CAKI-1 renal -92.3% | CCRF-CEM leukemia -43.4% | MOLT-4 leukemia -53.7%
